# Rows were chosen to be rich in hits. Some 2.8% of all compounds tested hit in one or more screens of this group.
# Pol iota inh: blocks human DNA polymerase iota activity | Q9UNA4 | Pol iota fluorescent replication assay, 10 min | Potency, µM (top dose mostly 115 µM), actives largely listed as inhibitors | hit rate 1% among 390,000
#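 Pol iota at 10 nM preincubated 15 min with compounds at room temperature; reaction started with fluorescent substrate, 50 nM final. Fluorescence read kinetically at 0 and 10 min; buffer-only wells as negative control.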
# PI5P4Ka inh: inhibitors of human PI5P4K alpha | PI5P4Kalpha enzyme, ADP-Glo luminescence, 60 min; stronger effect = lower value | max response, % | hit rate 1.2% among 330,000; active means max response of -50% or lower; inconclusive means between -30% and -50%; inactive means -30% or higher; further: value at the top dose of about 77 µM
#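 Reactions run in 0.038 M HEPES pH 7.4, 0.28 mM EGTA, 0.1% CHAPS and 5% DMSO, with PI5P4Kalpha, substrate, compound and 5 microM ATP final, one hour at room temperature. Readout is ADP-Glo luminescence.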
# Pol eta inh: DNA polymerase eta (human) inhibition | Q9Y253 | recombinant Pol eta, fluorescent DNA replication assay | Potency, µM (series often up to 114 µM), actives largely listed as inhibitors | hit rate 1.2% among 390,000
# Target sequence (Q9Y253 whole entry, looked up): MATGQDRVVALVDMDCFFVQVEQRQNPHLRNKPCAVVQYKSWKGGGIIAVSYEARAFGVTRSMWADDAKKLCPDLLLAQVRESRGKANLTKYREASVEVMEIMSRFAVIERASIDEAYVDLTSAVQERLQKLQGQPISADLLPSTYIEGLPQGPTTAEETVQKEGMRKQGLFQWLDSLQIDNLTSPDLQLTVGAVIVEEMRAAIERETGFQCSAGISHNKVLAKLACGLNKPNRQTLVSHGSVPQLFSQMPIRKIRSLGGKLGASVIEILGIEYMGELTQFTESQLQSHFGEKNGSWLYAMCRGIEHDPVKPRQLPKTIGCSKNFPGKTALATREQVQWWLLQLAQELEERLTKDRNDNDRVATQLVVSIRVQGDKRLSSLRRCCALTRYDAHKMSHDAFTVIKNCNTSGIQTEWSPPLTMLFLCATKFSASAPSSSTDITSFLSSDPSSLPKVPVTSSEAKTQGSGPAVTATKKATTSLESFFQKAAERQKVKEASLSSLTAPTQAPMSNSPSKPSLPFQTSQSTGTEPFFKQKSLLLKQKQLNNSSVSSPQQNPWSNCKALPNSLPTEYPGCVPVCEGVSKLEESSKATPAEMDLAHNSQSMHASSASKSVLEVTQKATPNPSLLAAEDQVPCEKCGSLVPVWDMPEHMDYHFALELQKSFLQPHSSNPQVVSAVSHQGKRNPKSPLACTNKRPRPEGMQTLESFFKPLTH
#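 Pol eta (10 nM) was preincubated with compounds for 15 min at room temperature, after which fluorescent replication substrate (50 nM final) was added to start the reaction. Fluorescence was read kinetically at 0 and 10 min.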
# WRN inhibitor: inhibitors of human WRN helicase | Potency, µM (series often up to 114 µM), hits mostly inhibitors | WRN helicase unwinding, fluorescent forked duplex, kinetic | hit rate 0.46% among 360,000; further: nearly all actives have a fitted effect of over 55% in size
#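 WRN at 20 nM final preincubated with compound 15 min at room temperature; reaction started with 100 nM fluorophore/quencher forked duplex oligonucleotide and 2 mM ATP final. Unwinding followed kinetically by red fluorescence (ex 525, em 598 nm).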
# POLK inh: DNA polymerase kappa (human) inhibition; hit rate 0.53% among 400,000; Q9UBT6; purified Pol kappa, fluorescent DNA synthesis assay, 10 min; Potency, µM (highest dose often 107 µM), actives largely listed as inhibitors; AID 588579
#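 First, compounds were pin-transferred onto 10 nM Pol kappa. After 15 min at room temperature, substrate was added to 50 nM final. Fluorescence was then measured kinetically at 0 and 10 min.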
# POLB inh: DNA polymerase beta (human) inhibition. hit rate 1.3% among 340,000. Potency, µM (doses to about 114 µM), usual class: inhibitors. P06746. AID 485314. Pol beta primer extension/strand displacement, fluorescence kinetic
#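 Human Pol beta at 10 nM; strand-displacement substrate 50 nM final. Compound exposure 15 min at room temperature before start, reaction 10 min at room temperature.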
# Numbers stand for hits; – = inactive; ? = inconclusive; · = no result shown; ! = not confirmed by another sample; [ ] = another dose, or the depositor's remark. Unless noted, the call rests on the fitted dose curve; in most records, active means well fitted curve in the direction sought with a large enough effect; inconclusive means small, poorly fitted or top-dose-only effect, or another doubt; inactive means no such curve, though single readings can be large; an effect the other way counts as inactive or inconclusive.
SMILES,Pol iota inh,PI5P4Ka inh,Pol eta inh,WRN inhibitor,POLK inh,POLB inh
CC1(C)CC(=O)c2c(oc3ccc(NS(=O)(=O)c4cccc5cccnc45)cc23)C1,–,–,–,–,–,–
Cc1cccc(N2CCN(c3ccc(C(=O)O)cc3NC(=O)c3cccc(Cl)c3)CC2C)c1 (stereo unspecified),–,·,–,·,–,31.6µM
COc1cc(/C=N/NC(=O)c2ccc(-n3cccc3)cc2)ccc1O,89.1µM,?,22.4µM,–[11.6 µM],?,12.6µM
CCOC(=O)C1=C(C)N=c2s/c(=C/c3cccc([N+](=O)[O-])c3O)c(=O)n2C1c1cc(OC)c(OC)c(OC)c1 (stereo unspecified),?,–,–,?,–,?
Cc1ccccc1-c1nc(SCC(=O)NCc2ccc(F)cc2)c2c(=O)n(C)c(=O)n(C)c2n1,–,·,·,·,–,–
COCCCNc1cc(C)nc2ccccc12,–,–,–,–,–,–
COc1ccc(-c2nc(SCC(=O)NCc3nc4ccccc4n3C)n3[nH]c(=O)cc3n2)cc1,?,·,–,·,–,–
Cc1cc2[nH]c(=O)c(=O)[nH]c2cc1S(=O)(=O)N1CCN(c2cccc(Cl)c2)CC1,?,–,–,–[11.6 µM],–,35µM
CCc1nnc(N/N=C/c2ccc(-c3ccc([N+](=O)[O-])cc3)o2)n1N,32µM,–,–,–[11.6 µM],–,–
C[C@@H]1CN([C@H](C)CO)C(=O)c2c(c3ccccc3n2C)-c2ccccc2CO[C@H]1CN(C)S(=O)(=O)c1cn(C)cn1,·,–,–,–,·,·
COc1ccc(-c2nc(SCC(=O)NCc3ccco3)c(-c3ccccc3)[nH]2)cc1OC,–,–,–,–,–,–
COC(=O)c1c(NC(=O)c2ccccc2)sc(C(N)=O)c1C,89.1µM,–,–,–[11.6 µM],–,–
CCc1ccc([C@@H]2CC=C(C(=O)O)[C@H](c3ccc(C(C)(C)C)cc3)N2S(=O)(=O)c2ccc(C)cc2)cc1,–,?,32µM,?,–,·
Cc1cccc(-c2noc(-c3cc4ccccc4oc3=O)n2)c1,–,–,–,–,–,–
N#C/C(=C\c1c(Oc2ccc(Br)cc2)nc2ccccn2c1=O)c1nc2ccccc2s1,12.6µM,·,–,·,79.4µM,–
O=C1C(=O)c2ccccc2C(O)=C1CCCCl,14.1µM,–,?,–,–,–
O=C(CSc1nc(-c2ccco2)nc2cc(=O)[nH]n12)Nc1ccccc1Cl,?,·,–,·,–,–
Cc1ccccc1CN1C(=O)C(O)(CC(=O)c2cccc(Br)c2)c2ccccc21 (stereo unspecified),–,·,–,·,–,–
COc1ccc(NC(=O)C(c2ccccc2F)n2c(=O)c(-c3ccco3)nc3ccccc32)cc1 (stereo unspecified),·,–,·,–,·,·
CN(C)c1cccc(NC(=O)C2Cc3c(-c4ccc(Cl)cc4)ccnc3O2)c1 (stereo unspecified),·,–,·,–,·,·
COc1ccc(OC)c(/C=N\Nc2nccs2)c1,–,–,–,–,–,·
O=C(CSc1ccc(-c2nc3ccccc3[nH]2)cn1)Nc1ccc2c(c1)OCCO2,?,·,–,–,–,17.8µM
O=c1c2c3nc4ccccc4nc3n(/N=C/c3ccco3)c2ncn1CCC1=CCCCC1,22.4µM,·,?,?,?,28.2µM
Cc1ccc(C)c2[nH]c(=O)c(CN(Cc3ccco3)C(=S)NCC3CCCO3)cc12 (stereo unspecified),–,–,–,–,–,–
CN1OC[C@@H]2CN(S(=O)(=O)c3cccc4ccccc34)[C@H](c3ccc(-c4ccccc4)cc3)C[C@@H]21,·,–,–,–,·,·
SMILES,Pol iota inh,PI5P4Ka inh,Pol eta inh,WRN inhibitor,POLK inh,POLB inh
CS(=O)(=O)Nc1ccc(-c2ccc(/C=C3\SC(N)=NC3=O)o2)cc1,?,-65.0,?,?,–,39.8µM
O=C(/C=C/c1cccc([N+](=O)[O-])c1)c1ccc([N+](=O)[O-])o1,?,?,?,–,–,·
CCCCN(C=O)c1c(CC)nc2ccc(C(=O)N(C)Cc3ccco3)cn12,·,–,·,–,·,·
COc1ccc2c3c(ccc2c1)C(=O)/C(=C/O)CC3,–,?,–,?,–,·
O=C(O)c1ccc(N2CCc3ccccc32)c([N+](=O)[O-])c1,–,-79,–,–,–,–
C#CCOCCOCCOCCNc1nc(N2CCN(C(=O)Cn3cc(CCCCN)nn3)CC2)nc(N2CCN(C(=O)Cn3cc(CCCCN)nn3)CC2)n1,?,–,–,–,?,40µM
C[N+](C)(C)CC(=O)N/N=C/c1c2ccccc2cc2ccccc12,–,–,–,–[11.6 µM],–,45µM
COc1cccc2c1C(=O)c1c(O)c3c(c(O)c1C2=O)C[C@@](O)(C(=O)CO)C[C@@H]3O[C@H]1C[C@H](N)[C@H](O)[C@H](C)O1,–,–,45µM,56µM,27µM!,8.9µM
O=C(Nc1ccc(C(=O)O)cc1)/C(=C\c1ccco1)NC(=O)c1ccc(Br)cc1,·,–,–,–,·,·
COc1ccccc1CNC(=O)C1CCN(S(=O)(=O)c2ccc3c(ccn3C)c2)CC1,–,·,–,·,–,–
O=C(Nc1ccc(S(=O)(=O)Nc2nccs2)cc1)c1ccc(N2C(=O)c3ccccc3C2=O)cc1,71µM,–,?,–,?,22µM
COc1cc(N=c2ssnc2Cl)cc(OC)c1,–,-79.1,–,50.1µM,–,–
COc1ccc(NC(=O)c2c(NCc3cccs3)sc3c2CCCC3)cc1,–,·,–,·,–,–
COc1cc(/C=C/C(=O)O)cc(S(=O)(=O)NC2CCCC2)c1OC,–,–,–,–,–,–
O=C(Nc1ccc(C(=O)O)cc1)/C(=C\c1ccco1)NC(=O)c1ccc(Br)o1,?,–,50.1µM,–,79.4µM,?
Nc1cc2nsnc2cc1Br,3.55µM,–,3.55µM,?,–,?
COc1cc(/C=C2\SC(=S)N(NC(=O)c3cccnc3)C2=O)ccc1O,16µM,–,?,50µM,?,?
COc1cccc(NC(=O)Cn2nc(C)c3c(C)n(-c4ccccc4)nc3c2=O)c1,89.1µM,·,–,·,–,–
O=C(/C=C/c1ccco1)Nc1ccccc1N1CCCC1,–,–,–,–,–,–
Nc1nc(Nc2cccc(F)c2)nc(NCCO)c1[N+](=O)[O-],–,-63.0,–,?,–,?
CCc1ccccc1NC(=O)Cn1nnc(C(=O)NCc2ccco2)c1N,?,·,–,·,–,–
COC(=O)c1ccc(N2CCc3ccccc32)c([N+](=O)[O-])c1,–,–,–,–,–,–
CCCc1nc2sc3ccccc3c(=O)c2c(=O)n1Cc1ccco1,?,?,?,–,?,50.1µM
COC(=O)C1=C(C)N(CCCC(=O)O)C(=O)NC1c1ccc([N+](=O)[O-])cc1 (stereo unspecified),–,-101,–,–,–,·
C=CCOc1c(Br)cc(C2NC(=O)NC(C)=C2C(C)=O)cc1OCC (stereo unspecified),–,·,–,–,–,–
O=S(=O)(Nc1nccs1)c1ccc(NS(=O)(=O)c2c(F)cc(F)c(Cl)c2F)cc1,?,–,50µM,–,–,·
Cn1c(Cl)nc2ccccc21,–,–,–,–,–,–

# Screening results as filed in PubChem BioAssay.
